# Measured values taken from publication PMC7862700, “An all-to-all approach to the identification of sequence-specific readers for epigenetic DNA modifications on cytosine”.
# How the values were obtained:
# Experiment in all cases: DAPPL (digital affinity profiling via proximity ligation, sequencing); 10 mM Tris-HCl pH 7.5, 50 mM NaCl, 1 mM DTT, 4% glycerol, room temperature, 30 min; GST-TFs on glutathione beads, 16-mer random dsDNA library, 0.1% formaldehyde crosslink after washing; high values mean tight binding
# FLI1 = target: T1, FLI1 (Homo sapiens, UniProt Q01543 1-452); details: protein: recombinant; tags: N-terminal GST; dsDNA, one strand shown
# T1 sequence: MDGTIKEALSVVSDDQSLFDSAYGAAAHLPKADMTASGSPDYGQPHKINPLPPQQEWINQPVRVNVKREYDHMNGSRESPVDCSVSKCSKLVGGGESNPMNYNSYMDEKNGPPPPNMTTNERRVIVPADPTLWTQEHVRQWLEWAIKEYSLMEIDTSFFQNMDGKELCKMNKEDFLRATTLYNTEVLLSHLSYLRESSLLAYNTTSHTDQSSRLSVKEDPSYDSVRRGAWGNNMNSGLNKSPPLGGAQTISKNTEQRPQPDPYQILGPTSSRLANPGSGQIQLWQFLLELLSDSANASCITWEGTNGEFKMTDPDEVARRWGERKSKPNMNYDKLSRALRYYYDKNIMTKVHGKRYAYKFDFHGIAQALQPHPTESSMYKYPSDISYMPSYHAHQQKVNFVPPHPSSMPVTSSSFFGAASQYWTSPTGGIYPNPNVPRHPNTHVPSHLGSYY
# Outline: (§1)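 Sequencing on an Illumina NextSeq500 followed washing, crosslinking with 0.1% formaldehyde, proximity ligation (BsaI/T4 ligase, 1 h, 37 °C) and PCR amplification of pools that had been incubated for 30 min at room temperature with 200 nmole of a random double-stranded 16-mer DNA library in Tris/NaCl/DTT/glycerol buffer. Each pool held DNA-barcoded human transcription factors, expressed in yeast as GST fusions and captured on glutathione beads, plus a tag-only sample. Binding signal is a hexamer's read frequency for a factor divided by its frequency in the tag-only sample.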
# ELK1 = target: T2, ELK1 (Homo sapiens, UniProt P19419 1-428); details: protein: recombinant; tags: N-terminal GST; dsDNA, one strand shown
# T2 sequence: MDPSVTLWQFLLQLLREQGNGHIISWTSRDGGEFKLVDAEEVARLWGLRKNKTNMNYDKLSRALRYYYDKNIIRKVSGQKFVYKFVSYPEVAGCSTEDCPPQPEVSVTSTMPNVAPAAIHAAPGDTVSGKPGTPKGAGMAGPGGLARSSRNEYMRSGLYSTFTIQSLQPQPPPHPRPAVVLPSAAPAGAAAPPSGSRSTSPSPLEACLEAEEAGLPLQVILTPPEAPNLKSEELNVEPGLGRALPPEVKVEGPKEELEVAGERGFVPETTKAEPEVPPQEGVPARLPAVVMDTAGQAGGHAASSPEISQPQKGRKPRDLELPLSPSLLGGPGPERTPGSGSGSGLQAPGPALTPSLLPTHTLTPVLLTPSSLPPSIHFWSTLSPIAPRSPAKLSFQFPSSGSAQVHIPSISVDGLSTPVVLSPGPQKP
# Outline: as §1
# GABPA = target: T3, GABPA (Homo sapiens, UniProt Q06546 1-454); details: protein: recombinant; tags: N-terminal GST; dsDNA, one strand shown
# T3 sequence: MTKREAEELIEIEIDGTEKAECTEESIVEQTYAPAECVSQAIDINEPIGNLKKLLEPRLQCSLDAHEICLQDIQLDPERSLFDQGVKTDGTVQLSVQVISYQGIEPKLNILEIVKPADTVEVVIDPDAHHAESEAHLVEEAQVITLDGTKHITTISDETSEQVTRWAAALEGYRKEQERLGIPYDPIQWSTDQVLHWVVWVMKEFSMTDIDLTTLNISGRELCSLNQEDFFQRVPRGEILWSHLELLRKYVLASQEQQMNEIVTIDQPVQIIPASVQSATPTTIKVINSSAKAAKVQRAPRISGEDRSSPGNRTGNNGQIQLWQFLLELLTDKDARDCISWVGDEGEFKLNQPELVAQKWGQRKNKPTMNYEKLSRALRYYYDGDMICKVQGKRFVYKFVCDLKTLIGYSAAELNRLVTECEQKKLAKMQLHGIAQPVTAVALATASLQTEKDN
# Outline: as §1
# ERG = target: T4, ERG (Homo sapiens, UniProt P11308 1-479); details: protein: recombinant; tags: N-terminal GST; dsDNA, one strand shown
# T4 sequence: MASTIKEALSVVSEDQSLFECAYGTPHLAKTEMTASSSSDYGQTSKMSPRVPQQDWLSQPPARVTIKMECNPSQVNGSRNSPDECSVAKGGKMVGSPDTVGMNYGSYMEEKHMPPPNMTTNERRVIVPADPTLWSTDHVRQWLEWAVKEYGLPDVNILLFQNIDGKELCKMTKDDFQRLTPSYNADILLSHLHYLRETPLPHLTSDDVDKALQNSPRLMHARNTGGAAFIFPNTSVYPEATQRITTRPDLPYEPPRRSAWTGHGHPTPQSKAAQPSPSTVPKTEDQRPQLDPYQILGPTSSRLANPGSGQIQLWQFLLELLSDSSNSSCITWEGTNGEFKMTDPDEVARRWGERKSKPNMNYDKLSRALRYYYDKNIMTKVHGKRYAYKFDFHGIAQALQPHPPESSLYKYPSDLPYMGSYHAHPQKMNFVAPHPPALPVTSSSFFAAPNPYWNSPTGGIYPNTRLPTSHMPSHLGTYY
# Outline: as §1
# ELF1 = ELF1 (Homo sapiens, UniProt P32519 1-619); details: protein: recombinant; tags: N-terminal GST; dsDNA, one strand shown
# ELF1, sequence (P32519 whole entry): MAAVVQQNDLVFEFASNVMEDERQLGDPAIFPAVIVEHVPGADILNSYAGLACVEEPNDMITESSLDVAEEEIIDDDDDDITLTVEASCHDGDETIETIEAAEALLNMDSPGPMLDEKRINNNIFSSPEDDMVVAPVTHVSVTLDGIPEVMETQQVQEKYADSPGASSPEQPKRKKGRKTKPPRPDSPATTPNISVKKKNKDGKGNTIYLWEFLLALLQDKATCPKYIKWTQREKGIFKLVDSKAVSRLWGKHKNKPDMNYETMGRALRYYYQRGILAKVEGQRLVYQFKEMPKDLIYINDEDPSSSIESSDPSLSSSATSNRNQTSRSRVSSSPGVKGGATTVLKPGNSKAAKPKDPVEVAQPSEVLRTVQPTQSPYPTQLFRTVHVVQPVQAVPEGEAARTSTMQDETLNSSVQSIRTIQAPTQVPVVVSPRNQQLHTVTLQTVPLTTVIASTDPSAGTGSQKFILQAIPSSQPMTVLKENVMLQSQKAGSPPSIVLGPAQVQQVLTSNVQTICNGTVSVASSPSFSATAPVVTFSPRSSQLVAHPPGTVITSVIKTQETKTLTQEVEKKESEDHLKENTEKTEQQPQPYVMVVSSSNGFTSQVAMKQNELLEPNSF
# Outline: as §1
# EHF = target: T5, EHF (Homo sapiens, UniProt Q9NZC4 1-300); details: protein: recombinant; tags: N-terminal GST; dsDNA, one strand shown
# T5 sequence: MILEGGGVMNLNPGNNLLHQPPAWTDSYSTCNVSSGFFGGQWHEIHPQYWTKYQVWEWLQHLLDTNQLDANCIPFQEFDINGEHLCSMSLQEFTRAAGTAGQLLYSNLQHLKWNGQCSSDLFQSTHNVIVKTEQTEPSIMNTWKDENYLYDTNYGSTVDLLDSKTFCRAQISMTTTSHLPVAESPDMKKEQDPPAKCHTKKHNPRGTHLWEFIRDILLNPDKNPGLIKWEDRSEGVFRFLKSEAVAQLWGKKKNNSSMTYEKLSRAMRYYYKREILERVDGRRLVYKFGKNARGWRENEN
# Outline: as §1
# SPI1 = SPI1 (Homo sapiens, UniProt P17947 1-270); details: protein: recombinant; tags: N-terminal GST; dsDNA, one strand shown
# Outline: as §1
# SPIB = SPIB (Homo sapiens, UniProt Q01892 1-262); details: protein: recombinant; tags: N-terminal GST; dsDNA, one strand shown
# SPIB, sequence (Q01892 whole entry): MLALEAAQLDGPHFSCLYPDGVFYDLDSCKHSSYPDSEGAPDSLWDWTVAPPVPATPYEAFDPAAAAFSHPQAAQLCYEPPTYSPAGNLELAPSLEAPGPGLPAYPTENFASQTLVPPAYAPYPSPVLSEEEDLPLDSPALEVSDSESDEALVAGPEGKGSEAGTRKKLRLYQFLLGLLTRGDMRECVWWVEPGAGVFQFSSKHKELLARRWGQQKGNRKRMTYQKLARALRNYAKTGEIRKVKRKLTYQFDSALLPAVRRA
# Outline: as §1
# ELK3 = target: T6, ELK3 (Homo sapiens, UniProt P41970 1-407); details: protein: recombinant; tags: N-terminal GST; dsDNA, one strand shown
# T6 sequence: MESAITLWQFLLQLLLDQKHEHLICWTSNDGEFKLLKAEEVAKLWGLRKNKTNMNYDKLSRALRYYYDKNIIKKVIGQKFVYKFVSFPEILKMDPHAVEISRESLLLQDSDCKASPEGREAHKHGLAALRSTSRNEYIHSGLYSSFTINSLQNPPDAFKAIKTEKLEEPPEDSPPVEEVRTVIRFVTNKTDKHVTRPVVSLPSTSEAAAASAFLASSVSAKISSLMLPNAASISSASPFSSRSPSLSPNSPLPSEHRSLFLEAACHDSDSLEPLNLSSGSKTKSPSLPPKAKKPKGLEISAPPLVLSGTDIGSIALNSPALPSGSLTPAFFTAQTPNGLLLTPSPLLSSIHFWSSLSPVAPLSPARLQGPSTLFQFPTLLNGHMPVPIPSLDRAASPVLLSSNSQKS
# Outline: as §1
# FEV = target: T7, FEV (Homo sapiens, UniProt Q99581 1-238); details: protein: recombinant; tags: N-terminal GST; dsDNA, one strand shown
# T7 sequence: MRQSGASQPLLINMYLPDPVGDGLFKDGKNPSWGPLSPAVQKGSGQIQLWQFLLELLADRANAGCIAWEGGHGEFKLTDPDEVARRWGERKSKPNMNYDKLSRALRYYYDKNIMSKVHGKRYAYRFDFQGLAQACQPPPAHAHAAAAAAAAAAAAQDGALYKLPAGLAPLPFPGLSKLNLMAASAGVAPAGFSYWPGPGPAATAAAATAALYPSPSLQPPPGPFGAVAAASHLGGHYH
# Outline: as §1
# ETV5 = ETV5 (Homo sapiens, UniProt P41161 1-510); details: protein: recombinant; tags: N-terminal GST; dsDNA, one strand shown
# ETV5, sequence (P41161 whole entry): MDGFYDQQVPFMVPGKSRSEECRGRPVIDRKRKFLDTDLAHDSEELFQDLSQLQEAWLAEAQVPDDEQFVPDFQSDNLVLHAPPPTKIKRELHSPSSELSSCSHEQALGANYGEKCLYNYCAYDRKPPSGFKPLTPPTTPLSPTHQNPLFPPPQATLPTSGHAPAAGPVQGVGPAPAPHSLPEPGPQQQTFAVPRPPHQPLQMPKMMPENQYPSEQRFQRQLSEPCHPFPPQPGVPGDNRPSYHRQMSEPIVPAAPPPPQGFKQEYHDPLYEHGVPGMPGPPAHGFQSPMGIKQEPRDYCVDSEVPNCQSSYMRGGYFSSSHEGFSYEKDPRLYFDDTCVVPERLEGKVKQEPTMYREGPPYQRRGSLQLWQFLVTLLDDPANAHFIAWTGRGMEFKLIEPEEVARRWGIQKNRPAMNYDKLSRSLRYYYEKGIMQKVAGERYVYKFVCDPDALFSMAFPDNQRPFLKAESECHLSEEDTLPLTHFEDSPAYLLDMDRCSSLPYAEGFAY
# Outline: as §1
# HSF1 = HSF1 (Homo sapiens, UniProt Q00613 1-529); details: protein: recombinant; tags: N-terminal GST; chain copies: 3; dsDNA, one strand shown
# HSF1, sequence (Q00613 whole entry): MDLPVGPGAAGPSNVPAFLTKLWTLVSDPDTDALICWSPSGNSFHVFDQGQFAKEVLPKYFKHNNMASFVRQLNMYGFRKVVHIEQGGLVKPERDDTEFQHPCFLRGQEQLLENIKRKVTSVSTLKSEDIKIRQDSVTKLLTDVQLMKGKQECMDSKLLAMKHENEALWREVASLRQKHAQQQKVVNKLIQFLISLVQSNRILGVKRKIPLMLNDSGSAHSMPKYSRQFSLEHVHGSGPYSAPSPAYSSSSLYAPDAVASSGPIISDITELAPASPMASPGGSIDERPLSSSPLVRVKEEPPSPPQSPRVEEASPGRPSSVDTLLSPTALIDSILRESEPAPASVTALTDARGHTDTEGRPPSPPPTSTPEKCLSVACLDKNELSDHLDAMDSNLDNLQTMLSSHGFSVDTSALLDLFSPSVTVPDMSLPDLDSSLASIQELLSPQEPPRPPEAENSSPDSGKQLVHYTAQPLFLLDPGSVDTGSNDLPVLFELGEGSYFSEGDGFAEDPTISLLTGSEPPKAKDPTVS
# Outline: as §1
# SPIC = target: T8, SPIC (Homo sapiens, UniProt Q8N5J4 1-248); details: protein: recombinant; tags: N-terminal GST; dsDNA, one strand shown
# T8 sequence: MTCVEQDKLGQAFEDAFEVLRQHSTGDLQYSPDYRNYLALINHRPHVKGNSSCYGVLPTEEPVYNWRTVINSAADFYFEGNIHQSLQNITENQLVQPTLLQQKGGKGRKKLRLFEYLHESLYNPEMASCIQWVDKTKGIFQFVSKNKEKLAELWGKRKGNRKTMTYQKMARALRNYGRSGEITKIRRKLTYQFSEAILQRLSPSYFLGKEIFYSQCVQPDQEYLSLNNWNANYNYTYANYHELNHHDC
# Outline: as §1
# ELF4 = ELF4 (Homo sapiens, UniProt Q99607 1-663); details: protein: recombinant; tags: N-terminal GST; dsDNA, one strand shown
# ELF4, sequence (Q99607 whole entry): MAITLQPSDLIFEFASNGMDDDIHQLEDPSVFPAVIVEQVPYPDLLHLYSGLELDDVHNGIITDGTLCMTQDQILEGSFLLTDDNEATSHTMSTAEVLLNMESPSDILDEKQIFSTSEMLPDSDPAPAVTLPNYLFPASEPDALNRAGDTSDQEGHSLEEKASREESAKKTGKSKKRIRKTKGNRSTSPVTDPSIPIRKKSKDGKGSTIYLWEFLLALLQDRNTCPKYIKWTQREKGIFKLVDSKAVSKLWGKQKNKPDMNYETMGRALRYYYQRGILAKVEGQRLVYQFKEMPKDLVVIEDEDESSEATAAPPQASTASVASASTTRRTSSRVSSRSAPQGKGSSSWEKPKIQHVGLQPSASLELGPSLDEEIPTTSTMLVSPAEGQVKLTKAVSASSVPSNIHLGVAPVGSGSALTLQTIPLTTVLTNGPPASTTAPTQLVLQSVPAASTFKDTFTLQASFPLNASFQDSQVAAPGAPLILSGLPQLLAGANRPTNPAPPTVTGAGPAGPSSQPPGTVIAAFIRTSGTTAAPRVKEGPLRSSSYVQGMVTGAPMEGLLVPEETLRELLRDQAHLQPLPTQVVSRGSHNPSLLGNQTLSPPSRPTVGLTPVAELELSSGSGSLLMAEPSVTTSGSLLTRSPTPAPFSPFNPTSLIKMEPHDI
# Outline: as §1
# ELK4 = target: T9, ELK4 (Homo sapiens, UniProt P28324-2 1-405); details: protein: recombinant; tags: N-terminal GST; dsDNA, one strand shown
# T9 sequence: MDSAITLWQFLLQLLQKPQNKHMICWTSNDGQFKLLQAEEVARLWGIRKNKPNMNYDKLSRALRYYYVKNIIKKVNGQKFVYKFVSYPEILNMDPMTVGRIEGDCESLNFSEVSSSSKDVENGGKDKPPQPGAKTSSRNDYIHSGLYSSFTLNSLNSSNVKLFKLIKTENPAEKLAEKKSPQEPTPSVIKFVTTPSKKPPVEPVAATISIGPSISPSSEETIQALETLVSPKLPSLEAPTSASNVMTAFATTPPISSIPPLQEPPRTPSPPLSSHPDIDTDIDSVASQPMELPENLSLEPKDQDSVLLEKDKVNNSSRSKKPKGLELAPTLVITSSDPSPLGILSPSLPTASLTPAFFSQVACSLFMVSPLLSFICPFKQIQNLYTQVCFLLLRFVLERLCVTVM
# Outline: as §1
# ETV2 = target: T10, ETV2 (Homo sapiens, UniProt O00321 1-342); details: protein: recombinant; tags: N-terminal GST; dsDNA, one strand shown
# T10 sequence: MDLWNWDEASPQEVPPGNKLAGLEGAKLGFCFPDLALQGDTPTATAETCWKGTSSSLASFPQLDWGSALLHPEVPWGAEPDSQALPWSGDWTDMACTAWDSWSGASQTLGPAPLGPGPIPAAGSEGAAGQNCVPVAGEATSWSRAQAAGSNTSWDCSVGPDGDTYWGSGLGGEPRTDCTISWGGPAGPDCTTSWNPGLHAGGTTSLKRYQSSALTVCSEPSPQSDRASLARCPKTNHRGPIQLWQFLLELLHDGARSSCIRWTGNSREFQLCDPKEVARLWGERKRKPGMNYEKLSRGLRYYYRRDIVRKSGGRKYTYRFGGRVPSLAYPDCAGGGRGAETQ
# Outline: as §1
# ELF3 = target: T11, ELF3 (Homo sapiens, UniProt P78545 1-371); details: protein: recombinant; tags: N-terminal GST; dsDNA, one strand shown
# T11 sequence: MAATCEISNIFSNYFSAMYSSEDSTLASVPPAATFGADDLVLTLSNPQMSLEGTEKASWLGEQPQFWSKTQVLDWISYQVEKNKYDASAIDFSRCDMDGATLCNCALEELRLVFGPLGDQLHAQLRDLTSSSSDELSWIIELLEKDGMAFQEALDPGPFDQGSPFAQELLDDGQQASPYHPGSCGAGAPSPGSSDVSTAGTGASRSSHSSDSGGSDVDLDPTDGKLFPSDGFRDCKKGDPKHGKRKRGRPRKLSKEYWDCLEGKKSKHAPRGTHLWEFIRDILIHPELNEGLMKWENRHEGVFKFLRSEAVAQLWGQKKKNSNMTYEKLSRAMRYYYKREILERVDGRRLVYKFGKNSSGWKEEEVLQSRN
# Outline: as §1
# CRX = CRX (Homo sapiens, UniProt O43186 1-299); details: protein: recombinant; tags: N-terminal GST; dsDNA, one strand shown
# CRX, sequence (O43186 whole entry): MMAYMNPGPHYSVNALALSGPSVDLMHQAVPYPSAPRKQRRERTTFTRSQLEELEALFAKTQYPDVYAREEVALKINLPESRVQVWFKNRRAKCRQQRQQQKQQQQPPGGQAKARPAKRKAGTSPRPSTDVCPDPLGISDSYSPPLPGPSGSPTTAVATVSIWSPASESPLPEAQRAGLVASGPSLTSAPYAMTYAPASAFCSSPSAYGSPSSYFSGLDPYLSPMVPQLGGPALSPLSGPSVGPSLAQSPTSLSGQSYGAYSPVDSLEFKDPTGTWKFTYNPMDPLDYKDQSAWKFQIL
# Outline: as §1
# ETV1 = ETV1 (Homo sapiens, UniProt P50549 1-477); details: protein: recombinant; tags: N-terminal GST; dsDNA, one strand shown
# ETV1, sequence (P50549 whole entry): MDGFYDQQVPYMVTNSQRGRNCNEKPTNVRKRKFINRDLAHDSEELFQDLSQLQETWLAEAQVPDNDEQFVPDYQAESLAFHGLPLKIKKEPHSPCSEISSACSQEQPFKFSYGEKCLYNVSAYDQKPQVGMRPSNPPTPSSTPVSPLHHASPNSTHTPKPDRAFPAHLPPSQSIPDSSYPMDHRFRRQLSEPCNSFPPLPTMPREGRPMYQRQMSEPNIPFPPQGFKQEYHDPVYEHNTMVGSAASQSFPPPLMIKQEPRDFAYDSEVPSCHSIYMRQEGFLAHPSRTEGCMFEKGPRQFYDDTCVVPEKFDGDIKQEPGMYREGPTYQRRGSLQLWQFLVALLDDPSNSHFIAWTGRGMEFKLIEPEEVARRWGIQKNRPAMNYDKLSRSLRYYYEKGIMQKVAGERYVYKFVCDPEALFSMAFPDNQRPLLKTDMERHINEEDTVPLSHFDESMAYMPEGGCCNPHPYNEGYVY
# Outline: as §1
sequence,measurement,setting,value
AACCCT,binding signal,FLI1,"1.31 fold enrichment (6-mer frequency, TF over GST control)"
same,binding signal,ELK1,"1.4 fold enrichment (6-mer frequency, TF over GST control)"
same,binding signal,GABPA,"1.29 fold enrichment (6-mer frequency, TF over GST control)"
same,binding signal,ERG,"1.23 fold enrichment (6-mer frequency, TF over GST control)"
same,binding signal,ELF1,"1.35 fold enrichment (6-mer frequency, TF over GST control)"
same,binding signal,EHF,"1.18 fold enrichment (6-mer frequency, TF over GST control)"
same,binding signal,SPI1,"1.32 fold enrichment (6-mer frequency, TF over GST control)"
same,binding signal,SPIB,"1.29 fold enrichment (6-mer frequency, TF over GST control)"
same,binding signal,ELK3,"1.5 fold enrichment (6-mer frequency, TF over GST control)"
same,binding signal,FEV,"1.29 fold enrichment (6-mer frequency, TF over GST control)"
same,binding signal,ETV5,"1.31 fold enrichment (6-mer frequency, TF over GST control)"
same,binding signal,HSF1,"1.24 fold enrichment (6-mer frequency, TF over GST control)"
same,binding signal,SPIC,"1.18 fold enrichment (6-mer frequency, TF over GST control)"
same,binding signal,ELF4,"1.34 fold enrichment (6-mer frequency, TF over GST control)"
same,binding signal,ELK4,"1.24 fold enrichment (6-mer frequency, TF over GST control)"
same,binding signal,ETV2,"1.2 fold enrichment (6-mer frequency, TF over GST control)"
same,binding signal,ELF3,"1.33 fold enrichment (6-mer frequency, TF over GST control)"
same,binding signal,CRX,"1.39 fold enrichment (6-mer frequency, TF over GST control)"
same,binding signal,ETV1,"1.38 fold enrichment (6-mer frequency, TF over GST control)"
